# Sampled rows, rich in hits. Any-hit rate of the full collection: about 3.5%.
# TEAD-YAP block – TEAD-YAP interaction inhibition, primary screen, TEAD-YAP interaction inhibitor project, luminescence, HEK-TIYL cells; TEAD-Gal4/YAP UAS-luciferase luminescence; inhibition, % at 9.12 µM; hit rate 1.4% among 640,000; in the data active = inhibition above about 32%;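 note: 0% = median of test compound wells and 100% = reference inhibitor wells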
# GPR151 activ – activators of human GPR151, primary screen, cell-based, PathHunter beta-arrestin, luminescence; G-protein coupled receptor 151 (Homo sapiens), Q8TDV0; PathHunter beta-arrestin GPR151 cells; activation, % at 11.2 µM; hit rate 1% among 650,000; in the data active = activation above about 4.9%;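 note: 0% = median of compound wells and 100% = cells with positive control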
# MITF inh – MITF inhibitors, primary screen, biochemical, AlphaScreen, human; hit rate 0.91% among 650,000; AlphaScreen MITF homodimerization, bead proximity signal; inhibition, % at 2.6 µM; in the data active = inhibition above about 50%;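 note: 0% = vehicle wells with protein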
# Target sequence (O75030 whole entry, looked up): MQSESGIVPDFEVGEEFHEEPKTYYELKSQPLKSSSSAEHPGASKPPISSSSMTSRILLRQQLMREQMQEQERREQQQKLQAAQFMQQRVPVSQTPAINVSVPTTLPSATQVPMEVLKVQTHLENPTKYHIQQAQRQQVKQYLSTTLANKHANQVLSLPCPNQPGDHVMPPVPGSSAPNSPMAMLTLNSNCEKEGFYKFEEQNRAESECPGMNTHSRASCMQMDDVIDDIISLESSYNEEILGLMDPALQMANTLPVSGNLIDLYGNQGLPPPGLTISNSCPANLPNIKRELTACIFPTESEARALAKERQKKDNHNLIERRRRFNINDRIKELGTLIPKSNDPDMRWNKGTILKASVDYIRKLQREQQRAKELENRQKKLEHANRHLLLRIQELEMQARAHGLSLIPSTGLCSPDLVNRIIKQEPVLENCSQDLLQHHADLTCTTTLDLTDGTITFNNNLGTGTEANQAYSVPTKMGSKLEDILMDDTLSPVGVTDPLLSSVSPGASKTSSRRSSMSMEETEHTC
# FBW7 act – FBW7 E3 ligase activators, primary screen, biochemical, AlphaScreen, human; F-box/WD repeat-containing protein 7 (Homo sapiens), Q969H0; AlphaScreen FBW7–phospho-cyclin E peptide binding, activator screen; normalized activity (activation), % at 26.1 µM; hit rate 0.13% among 650,000; AID 1259310, 2017; in the data active = normalized activity above about 1.9%;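 note: purified mutant Fbw7 with reduced substrate affinity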
# MITF confirm – MITF inhibitors, retest of hits, confirmation, biochemical, AlphaScreen, triplicate; shares compounds with MITF inh; AlphaScreen MITF homodimerization, biotin/His-MITF beads; inhibition, % at 2.6 µM; hit rate 16% among 4,700;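 active = inhibition above a cutoff derived from the DMSO control wells, cut at about 28% in these data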;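 note: 0% = MITF dimer wells with DMSO only; inhibitors lower the bead chemiluminescence by keeping MITF from dimerizing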
# AS interf DR – AlphaScreen optical interference compounds, dose response, counter-screen, biochemical, HTS. shares compounds with MITF inh. AlphaScreen optical interference counterscreen, cell-free. IC50, µM. hit rate 6% among 480; call rule not given here
# AlphaScreen intf2 – AlphaScreen optical interference compounds, counter-screen for MITF inhibitor project, biochemical, triplicate | shares compounds with MITF inh | LysRS AlphaScreen counterscreen, signal interference | inhibition, % at 2.6 µM | hit rate 7.6% among 4,700 | AID 1259376, 2018;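 active = inhibition above a cutoff derived from the DMSO control wells, cut at about 30% in these data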
# * marks the source's active call; other numbers are inactive results; . = not tested or not shown.
SMILES,TEAD-YAP block,GPR151 activ,MITF inh,FBW7 act,MITF confirm,AlphaScreen intf2,others
Cc1ccccc1Cn1c(C(=O)O)c(CNC2CCCC2)c2ccccc21,6,0,-2,0,.,.,
CC1=NN(c2ccc(Cl)cc2)C(=O)/C1=C/c1ccc2c(c1)OCO2,0,0,7,0,.,.,
CCOC(=O)c1ccc(N2C(=O)C(Cl)=C(Nc3ccccc3C(=O)O)C2=O)cc1,23,-2,56*,1,-8,3,
COCCNCCOc1ccccc1C(C)C,4,1,58*,0,17,42*,
O=C1C=C(NCc2ccc(Cl)cc2)CC(c2ccco2)C1 (stereo not given),16,-1,11,0,.,.,
COc1cccc(/C=C2/SC(N3CCN(C4=NC(=O)/C(=C\c5cccc(OC)c5)S4)CC3)=NC2=O)c1,-1,-2,-6,0,.,.,
Cn1c(=O)oc2cc(S(=O)(=O)NCCN3CCN(c4ccccc4F)CC3)ccc21,1,0,14,0,.,.,
CCCCC(=O)Nc1cc(OC)c(NC(=S)NC)cc1OC,-6,2,75*,0,9,12,
OC(CNCCNc1cccc2ccccc12)COCc1ccc(Cl)cc1 (stereo not given),-2,-1,53*,0,-5,1,
O=C(c1cccc(F)c1)N1CCN(CC2CC3C=CC2C3)CC1 (stereo not given),-6,0,58*,0,-23,4,
CCOc1ccc(CN2CCN(Cc3cccnc3)CC2)cc1,2,1,55*,0,35*,9,AS interf DR=>5.8
CCN(CC)CCCNC(=O)c1[nH]c(C)c(C(C)=O)c1C,0,0,3,0,.,.,
Cc1cccc(CN2CCN3C(=O)[C@@H](CC(C)C)NC(=O)[C@H]3C2)c1,-11,0,-15,0,.,.,
CCOC(=O)c1sc2nc(CC(=O)OC)nc(Nc3ccccc3F)c2c1C,-4,-1,-9,0,.,.,
O=C(CC(NCc1ccccn1)C(=O)O)Nc1cc(Cl)ccc1Cl (stereo not given),-6,1,104*,0,75*,100*,
CSc1ccc(CN2CCN(S(=O)(=O)c3ccccc3[N+](=O)[O-])CC2)cc1,-1,-2,57*,0,10,17,
Cc1ccccc1-c1cnc(-c2cccnc2)nc1C1CCN(C(=O)C2CCC2)CC1,12,-1,8,0,.,.,
c1ccc(OCc2nnc3sc(-c4cccnc4)nn23)cc1,1,1,64*,0,7,14,
CCC(C)C(=O)Nc1nc2c(s1)C(=O)CC(C(=O)NCc1ccc(C)o1)C2 (stereo not given),-5,-1,14,0,.,.,
NC(=O)c1ccc(-c2ccc(/C=C3\C(=O)ON=C3c3ccccc3)o2)cc1,-7,1,36,0,.,.,
CC(Sc1nnc(-c2ccc([N+](=O)[O-])cc2)o1)C(N)=O (stereo not given),4,0,69*,0,5,20,
CC1=C(C(=O)Nc2ccc(C)cc2C)C(c2cccc(Cl)c2)NC(=S)N1 (stereo not given),-2,1,73*,0,4,21,
COc1ccc(S(=O)(=O)N2CCC(N3CCN(C)CC3)CC2)cc1,5,-1,73*,0,2,6,
C=CCOc1ccccc1CN(C)CCc1ccccn1,9,0,65*,0,-12,-7,
COc1cc(CN2CCN(Cc3ccccc3C)CC2)c([N+](=O)[O-])cc1OC,-3,2,75*,0,6,17,
SMILES,TEAD-YAP block,GPR151 activ,MITF inh,FBW7 act,MITF confirm,AlphaScreen intf2,others
COc1ccc(Cc2cnc(NC(C)=O)s2)cc1,-29,-1,0,0,.,.,
CC(=O)Nc1cccc(NC(=O)CCc2ccccc2)c1,-19,0,2,0,.,.,
C/C(CC(=O)Nc1cccc2c1CCCC2)=N\NC(=O)c1cccc(O)c1,14,-1,5,0,.,.,
O=C(O)c1ccc(CS(=O)(=O)c2ccccc2)o1,6,0,56*,-1,74*,14,AS interf DR=>6.5
CC(=O)Nc1ccc(C(=O)Nc2ccncc2)cc1,-7,0,-4,0,.,.,
O=C(Nc1ccc(-n2ncc3ccc(-c4nn[nH]n4)cc32)cc1)c1ccccc1,-7,-2,-14,0,.,.,
Cc1c(C(=O)Nc2c(F)cccc2F)sc2ncnc(N3CCN(c4ccccc4)CC3)c12,-5,1,22,0,.,.,
CS(=O)(=O)N(CC(=O)Nc1cccc(F)c1)c1ccc2c(c1)OCO2,0,2,64*,0,-1,-3,
CCC(=O)c1ccccc1OCCN1CCN(C)CC1,7,-1,13,0,.,.,
COc1ccc(C2C3(C#N)C(N)=NC(OC)(OC)C23C#N)cc1 (stereo not given),0,2,74*,0,0,8,
COc1cccc(CNC(=O)c2ccc3nc(-c4ccc(C)cc4)c(-c4ccc(C)cc4)nc3c2)c1,4,0,-5,0,.,.,
O=[N+]([O-])c1ccccc1S(=O)(=O)N1CCN(Cc2ccncc2)CC1,-3,0,76*,0,10,15,
Cc1cccn2cc(CN3CCCc4ccccc43)nc12,5,2,55*,0,7,18,
O=C(NCc1ccccc1)c1cnc(-c2ccc3[nH]ccc3c2)s1,-8,-1,6,0,.,.,
Cc1ccc(OCCN2CC(C)OC(C)C2)c([N+](=O)[O-])c1 (stereo not given),-1,-2,76*,0,16,-5,
COc1ccccc1NC(=O)Cn1cnc2sc(C(=O)Nc3cccc(C(F)(F)F)c3)c(C)c2c1=O,1,-1,-5,0,.,.,
CC1CCC(N2CCN(Cc3cccc(Cl)c3)CC2)CC1 (stereo not given),3,-1,64*,0,2,-2,
OCCN1CCN(Cc2ccc(Br)s2)CC1,1,0,59*,0,-2,5,
Cc1cc(C(=O)N/N=C\c2ccccc2O)n[nH]1,-43,0,30,-2,.,.,
COC(=O)c1cc(CNCC(c2ccco2)N2CCCCC2)oc1C (stereo not given),-4,0,76*,0,11,16,
CCCCSc1nnc2c(n1)OC(c1ccccc1OC)Nc1ccccc1-2 (stereo not given),-9,-2,0,0,.,.,
c1ccc(C2CCC(N3CCN(Cc4cccnc4)CC3)CC2)cc1 (stereo not given),2,-1,65*,0,-10,12,
Cc1ccc(C(=O)N2CCN(Cc3ccc4c(c3)OCO4)CC2)cc1,3,0,8,0,.,.,
COC(=O)c1sc2ccccc2c1NC(=O)c1cc(OC)c(OC)c(OC)c1,-5,-1,-2,0,.,.,
CN(C)C(=O)C1C2NC(=S)N(c3ccc(Br)cc3)C1(C)Oc1ccc(Cl)cc12 (stereo not given),8,-1,68*,0,23,10,

# Assay outcomes: PubChem BioAssay, The Scripps Research Institute Molecular Screening Center
